Each structure is given as a SMILES string. The panel holds about 79,000 compounds, 15% with a hit somewhere; the sample as a whole holds those more often. Unmarked numbers belong to inactive results. Calls of active or inactive are those of the source. Rule as the data show it: active = growth inhibition above about 70%; inactive = the rest.

A short description of one assay: NCI Yeast Anticancer Drug Screen. Data for the CLN2oe strain (AID 163).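 Also: 0% = growth of vehicle-only control cultures.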 The conditions noted are these: S. cerevisiae CLN2oe strain, at 33.0 µM, hits give high values. In outline:
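Yeast cells carrying a defined cell-cycle control alteration were exposed to test compounds. Growth inhibition was scored against vehicle-treated control cultures.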
In the case of `Cc1ccc2nc(N/N=C/c3ccc(C)s3)cc(C)c2c1`, the growth inhibition is 99% (active).

Take `COc1cc(NCCCCCNC(C)C)c2ncccc2c1Cl`: the growth inhibition was 14%.

Turning to `COc1ccc2cc(CN3CCC(C4CCN(Cc5ccc6cc(OC)ccc6c5)CC4)CC3)ccc2c1`, the growth inhibition was 36%.

On to `CC(=O)O/N=C/c1c2ccccc2cc2ccccc12`, for which the growth inhibition was -6%.

As for `CC[C@@]1(OC(=O)CN(C)C)C(=O)OCc2c1cc1n(c2=O)Cc2cc3ccccc3nc2-1`, the growth inhibition was 73% (active).

For the compound `CC1(C)CC(=O)C(C(CC(c2ccccc2)c2cc3c(cc2O)OCO3)C2=C(O)CC(C)(C)CC2=O)=C(O)C1` (configuration not stated), the growth inhibition was 76% (active).

For the compound `CCCCCCC(CCl)c1sc(-c2csc(CCNC(=O)OC(C)(C)C)n2)nc1C(=O)OC` (configuration not stated), the growth inhibition was -10%.

In the case of `CCOC(=O)C1=C(C)NC(C)=C(C(=O)OCC)C1c1cccc([N+](=O)[O-])c1`, the growth inhibition is 31%.

On to `Cc1ccc2c(/C=C/c3ccc(N(C)C)cc3)ccnc2c1C`, for which the growth inhibition was 39%.

For `O=C1C(Br)=CC(Br)(Br)C=C1Br`, the growth inhibition is 98% (active).

Staying with this assay, now noted: S. cerevisiae CLN2oe strain, at 100.0 µM, hits give high values.
With `CNC(=O)OCc1c(COC(=O)NC)c(C)n(-c2ccc(Cl)c(Cl)c2)c1C`, the growth inhibition was 94% (active).

In the case of `COc1ccc2nc(N/N=C/c3sccc3C)cc(C)c2c1`, the growth inhibition is 94% (active).

For `O=C(O)/C=C\C(=O)NNc1ccc(Br)cc1`, the growth inhibition is 99% (active).

Regarding `S=c1[nH]nc(Cc2ccccc2)c(=S)[nH]1`, the growth inhibition was 96% (active).

For the compound `COc1ccc2nc3cccc([N+](=O)[O-])c3c(NCCCO)c2c1`, the growth inhibition was 98% (active).

Consider `CCN(CC)CCSc1c2ccccc2nc2cc(NCC(=O)Nc3ccccc3-c3ccccc3NC(=O)CNc3ccc4c(SCCN(CC)CC)c5ccccc5nc4c3)ccc12`, for which the growth inhibition is 96% (active).

For the compound `Cc1ccc(N(C=O)c2c([N+](=O)[O-])cc([N+](=O)[O-])c3c2=[N+]([O-])CN=3)cc1`, the growth inhibition is 98% (active).

On to `COc1ccc(C(=O)OCCc2ccccc2)cc1`, for which the growth inhibition is -6%.

Take `COc1ccc(C(=O)NCCN(C)C)c2nc3ccccc3cc12`: the growth inhibition was 73% (active).

For `NCC(O)CSCc1ccc(Cl)cc1` (configuration not stated), the growth inhibition is 28%.

On to `CN(C)/N=N/c1nc[nH]c1C(N)=O`, for which the growth inhibition was 99% (active).

As for `O=c1[nH]c(=O)n(CCCO)cc1F`, the growth inhibition was 7%.

For the compound `COc1ccc(/C(=N/O)c2ccccc2C2=Nc3ccccc3C(NCc3ccccc3)O2)cc1C` (configuration not stated), the growth inhibition is 94% (active).

Consider `CCCC(=O)OC(OC(=O)CCC)c1ccc([N+](=O)[O-])o1`, for which the growth inhibition was 8%.

Consider `O=C(/C(=C/c1ccccc1)CBr)c1ccccc1`, for which the growth inhibition is 99% (active).

As for `Cc1cccc(N2CCN(C(=O)/C(=C/c3ccccc3)NC(=O)c3ccccc3)CC2)c1`, the growth inhibition is 33%.

With `c1cc(Nc2ccc3c(c2)OCO3)c2cc(C3CCCCC3)ccc2n1`, the growth inhibition was 52%.

On to `Cc1ccc2nc(N/N=C/c3ccc(C)s3)cc(C)c2c1`, for which the growth inhibition is 93% (active).

Consider `COc1cc(NCCCCCNC(C)C)c2ncccc2c1Cl`, for which the growth inhibition is 36%.

With `COc1ccc2cc(CN3CCC(C4CCN(Cc5ccc6cc(OC)ccc6c5)CC4)CC3)ccc2c1`, the growth inhibition is 98% (active).

On to `CC(=O)O/N=C/c1c2ccccc2cc2ccccc12`, for which the growth inhibition is -6%.

In the case of `CC[C@@]1(OC(=O)CN(C)C)C(=O)OCc2c1cc1n(c2=O)Cc2cc3ccccc3nc2-1`, the growth inhibition is 87% (active).

As to `CC1(C)CC(=O)C(C(CC(c2ccccc2)c2cc3c(cc2O)OCO3)C2=C(O)CC(C)(C)CC2=O)=C(O)C1` (configuration not stated), the growth inhibition was 87% (active).

Regarding `CCCCCCC(CCl)c1sc(-c2csc(CCNC(=O)OC(C)(C)C)n2)nc1C(=O)OC` (configuration not stated), the growth inhibition is 66%.

For the compound `CCOC(=O)C1=C(C)NC(C)=C(C(=O)OCC)C1c1cccc([N+](=O)[O-])c1`, the growth inhibition was 87% (active).

Regarding `Cc1ccc2c(/C=C/c3ccc(N(C)C)cc3)ccnc2c1C`, the growth inhibition is 71% (active).

Turning to `O=C1C(Br)=CC(Br)(Br)C=C1Br`, the growth inhibition is 99% (active).
